Experimental data from ChEMBL document CHEMBL4296182, “CO-ADD screening of NIH NCI Diversity Set V”.
For part of these data: Results with a measured potency or affinity are listed apart.

Assays:
Staphylococcus aureus = experiment: Antibacterial activity against Staphylococcus aureus MRSA ATCC 43300 (CO-ADD:GP_020); MIC in CAMBH media using NBS plates, by Resazurin F(560/590); assay type: functional; conditions: Concentration 20 uM, ASSAY_TEST Inhibition of Bacterial Growth, detection method Resazurin, Fluorescence (ex560/em590), MEDIA CAMHB, plate type 384well, CORNING #3640, time 18 hr
Acinetobacter baumannii = experiment: Antibacterial activity against Acinetobacter baumannii ATCC 19606 (CO-ADD:GN_034); MIC in CAMBH media using NBS plates, by Resazurin F(560/590); assay type: functional; conditions: Concentration 20 uM, ASSAY_TEST Inhibition of Bacterial Growth, detection method Resazurin, Fluorescence (ex560/em590), MEDIA CAMHB, plate type 384well, CORNING #3640, time 18 hr
Escherichia coli = experiment: Antibacterial activity against Escherichia coli ATCC 25922 (CO-ADD:GN_001); MIC in CAMBH media using NBS plates, by Resazurin F(560/590); assay type: functional; conditions: Concentration 20 uM, ASSAY_TEST Inhibition of Bacterial Growth, detection method Resazurin, Fluorescence (ex560/em590), MEDIA CAMHB, plate type 384well, CORNING #3640, time 18 hr
Klebsiella pneumoniae = conditions: Concentration 20 uM; ASSAY_TEST Inhibition of Bacterial Growth; detection method Absorption (OD600); MEDIA CAMHB; plate type 384well; NBS; CORNING #3640; time 18 hr
Candida albicans = conditions: 20 µM
Cryptococcus neoformans = conditions: Concentration 20 uM; ASSAY_TEST Inhibition of Fungal Growth; detection method Resazurin; Absorption (OD600-OD570); plate type 384well; NBS; CORNING #3640

Row | SMILES | Inhibition (Staphylococcus aureus) [%] | Inhibition (Acinetobacter baumannii) [%] | Inhibition (Escherichia coli) [%] | Inhibition (Klebsiella pneumoniae) [%] | Inhibition (Candida albicans) [%] | Inhibition (Cryptococcus neoformans) [%]
1 | Cc1ccc(/N=N/c2ccc(N)cc2C)c(S(N)(=O)=O)c1 | -7.58 | -6.13 | 2.58 | 0.06 | 2.21 | -0.55
2 | CCOC(=O)c1[nH]c(C(=O)O)c(OC(=O)CC)c1C | 3.4 | 12.19 | 5.33 | 12.1 | 11.4 | -14.68
3 | CCSc1ncc(CO)c(N)n1 | 4.68 | -13.15 | 2.64 | 10.1 | 0.06 | 1.67
4 | c1ccc2[nH]c(CCCCCc3nc4ccccc4[nH]3)nc2c1 | 5.94 | 0.02 | -19.74 | 9.39 | 4.8 | 17.08
5 | CC(=O)Nc1c(C)cc(OCC(=O)O)cc1C | 2.34 | -5.79 | 3.28 | 20.93 | 1.74 | -9.89
6 | CN(C)S(=O)(=O)c1ccccc1N=C=S | 19.33 | 5.01 | 10.9 | 5.89 | 4.38 | -9.71
7 | O=C1c2cccc(Sc3ccccc3)c2C(=O)c2c(Sc3ccccc3)cccc21 | 13.79 | -8.62 | 22.23 | 3.23 | 0.05 | -7.69
8 | COc1ccn(C2CCCCO2)c(=O)n1 (stereo not given) | 1.35 | -10.23 | 3.33 | 6.04 | 0.65 | -5.3
9 | CCc1ccc(CCN2C(=O)c3ccccc3C2=O)nc1 | 9.03 | 4.62 | -1.52 | 17.62 | 2.59 | -6.09
10 | Nc1nnc(-c2cccnc2)s1 | -3.99 | -10.83 | 3.28 | -1.35 | 0.77 | -10.94
11 | CC(C)(C)c1ccc(OCC(=O)O)cc1 | 4.22 | -1 | 10.46 | 8.68 | 8.84 | -1.59
12 | COc1ccccc1N=NNc1ccccc1OC | 15.47 | -0.02 | 3.88 | 9.87 | 2.77 | -8.49
13 | O=C1CSCc2nc3ccccc3n21 | 4.29 | -8.34 | 5.14 | 18.88 | 1.65 | -7.32
14 | CSC(=N)NS(=O)(=O)c1ccc(NC(C)=O)cc1 | 1.24 | -21.01 | 12.78 | 3.27 | 0.03 | -9.44
15 | COC(=NC(C)C)NC(C)C | 0.33 | -8.49 | 15.21 | 8 | 1.22 | -13.2
16 | CCOC(=O)C(=O)Cc1cccnn1 | 12.36 | -7.97 | 16.74 | 15.16 | 9.85 | -1.54
17 | O=C(c1ccccc1)c1ccccc1C(=O)c1ccccc1 | 16.85 | 12.71 | 4.94 | 16.03 | 2.49 | -5.73
18 | CC1=CN2C(c3cccc([N+](=O)[O-])c3)=NON(c3ccc(C)cn3)C2C=C1 (stereo not given) | 16.79 | -11.84 | 19.37 | 7.72 | 17.2 | 0.26
19 | CC1=Nc2ccccc2/C1=C\c1c(C)[nH]c2ccccc12 | 7.03 | 6.7 | 0.88 | 14.94 | 6.28 | -2.97
20 | Cc1c(Cl)cccc1NC(=O)CC1Sc2ccccc2NC1=O (stereo not given) | 7.76 | 13.12 | -17.77 | 3.05 | 8.03 | 45.43
21 | COC1C(=O)CCC2(CO2)C1(O)C1(C)OC1CC=C(C)C (stereo not given) | -15.99 | -18.89 | 14.59 | 5.17 | 9.99 | -9.09
22 | CC(=O)N1C(=O)C2(NCC(C)N2)c2ccccc21 (stereo not given) | 7.15 | -16.52 | 6.45 | 10.18 | 2.13 | -1.95
23 | O=C1c2ccccc2C(=O)c2[nH]cnc21 | -4.2 | -6.06 | -19.22 | 13.37 | 6.65 | 21.89
24 | O=C(O)C(c1ccccc1)C1(O)CCCCC1 (stereo not given) | 4.6 | -11.34 | 11.15 | 5.64 | 0.92 | -11.66
25 | Cn1c(=O)c2c(nc(Oc3ccccc3)n2C)n(C)c1=O | 7.55 | 11.19 | -2.76 | 19.27 | 7.25 | -3.63
